Measured values published in PubChem BioAssay (NCI).
About 79,000 compounds went through this panel and 15% of them were active in at least one assay; those are over-represented in the sample as a whole. Cut-off read from the data, not from the text of the source: active = growth inhibition above about 70%; inactive = the rest.

Columns and labels:
[1] = NCI Yeast Anticancer Drug Screen. Data for the rad50 strain (AID 155);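 note: 0% = growth of vehicle-only cultures of the same strain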; conditions: S. cerevisiae rad50 strain growth inhibition; at 50.0 µM; hits give high values
Procedure, shortened: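 Relative growth inhibition (compound vs vehicle) was measured in yeast with a defined repair-gene alteration.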

[2] = NCI Yeast Anticancer Drug Screen. Data for the mec2-1 strain (AID 157); conditions: S. cerevisiae mec2-1 strain, at 50.0 µM, hits give high values
Procedure, shortened: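 Readout is yeast growth inhibition, normalised to vehicle-treated controls, in the mec2-1 strain exposed to compound.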

[3] = NCI Yeast Anticancer Drug Screen. Data for the sgs1 mgt1 strain (AID 161);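 note: 0% = growth of cultures given vehicle only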; conditions: S. cerevisiae sgs1 mgt1 strain, at 50.0 µM, hits give high values
Procedure, shortened: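 Compounds are added to genetically altered yeast, and growth is compared with cultures given vehicle alone to give percent inhibition.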

[4] = NCI Yeast Anticancer Drug Screen. Data for the cln2 rad14 strain (AID 165);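 note: 0% = growth equal to vehicle treated cultures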; conditions: S. cerevisiae cln2 rad14 strain, at 50.0 µM, hits give high values
Procedure, shortened: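 Relative to vehicle controls, growth inhibition of compound-treated cln2 rad14 yeast was recorded.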

[5] = NCI Yeast Anticancer Drug Screen. Data for the bub3 strain (AID 167); conditions: S. cerevisiae bub3 mutant strain, at 50.0 µM, hits give high values
Procedure, shortened: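 Screening used yeast with an engineered genetic alteration affecting cell cycle control. Compound-exposed cultures were compared with vehicle cultures, and reduced growth was taken as inhibition.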

[6] = NCI Yeast Anticancer Drug Screen. Data for the mlh1 rad18 strain (AID 175); conditions: S. cerevisiae mlh1 rad18 strain growth inhibition; at 50.0 µM; hits give high values
Procedure, shortened: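 Test agents were incubated with a yeast strain of defined genotype (DNA damage repair defect). Inhibition of growth was derived by comparison with vehicle-exposed cultures.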

Measured: growth inhibition

O=S(=O)(O)C(Br)(Br)Br
inactive: [1] 29.4% | [2] 5.3% | [3] 23.6% | [4] -26.9% | [5] 7.25% | [6] 28.2%

COc1ccc2[nH]c3c(c2c1)CCNC3C (stereo unspecified)
inactive: [1] 2.3% | [2] -12.6% | [3] 2.6% | [4] -52.1% | [5] 5.4% | [6] -17.3%

ICc1nc2ccccc2[nH]1
inactive: [1] 15.6% | [2] -3.6% | [3] 3.65% | [4] -1.75% | [5] -14.5% | [6] 6.1%

CC[C@@H]1C[C@H]2CC3c4[nH]c5ccc(O)cc5c4CCN(C2)C31
inactive: [1] 3.4% | [2] -24.4% | [3] 23.6% | [4] 5.35% | [5] -1.45% | [6] 5.6%

CC(C(=O)c1ccccc1)N(C)Cc1ccccc1 (stereo unspecified)
inactive: [1] -27.4% | [2] -2.05% | [3] 6.75% | [4] -36.7% | [5] 42.5% | [6] 17.1%

COc1ccc(CN2CCCN(Cc3ccc(OC)cc3)C2c2ccc(N(CCCl)CCCl)cc2)cc1
inactive: [1] 30.3% | [2] 2.4% | [3] 43.8% | [4] 19.8% | [5] -15.3% | [6] 35.8%

Cc1ccc(C(=O)Nc2ccc(CP(=O)(O)O)cc2)cc1NC(=O)Nc1cc(C(=O)Nc2ccc(CP(=O)(O)O)cc2)ccc1C
inactive: [1] 3.55% | [2] -10.6% | [3] -30.1% | [4] 11.9% | [5] -29.1% | [6] 7.45%

O=C([O-])C(=O)[O-].[Co+3].[NH2-].[NH2-].[NH2-].[NH2-].[O-][Cl+3]([O-])([O-])O
inactive: [1] 18.5% | [2] 21.9% | [3] 13.2% | [4] 15.7% | [5] 18.1% | [6] 36.8%

Oc1cccc(/C=N\NC(=S)NC2CN3CCC2CC3)c1 (stereo unspecified)
inactive: [1] 2.85% | [2] -5.9% | [3] -5.85% | [4] -4.45% | [5] 7.1% | [6] -12.8%

CCOP(=O)(OCC)O/N=C(/c1ccccc1)C(C)C
inactive: [1] 25.4% | [2] 4.85% | [3] 19.9% | [4] 10.3% | [5] -0.1% | [6] 2.4%

O=P(O)(O)CCP(=O)(O)O
inactive: [1] -14.5% | [2] 17.9% | [3] -13.4% | [4] 21.8% | [5] -13.7% | [6] -13.7%

NC(=O)C1(Br)CCCCC1
inactive: [1] -11.8% | [2] -18.9% | [3] -10.5% | [4] -7.25% | [5] 8.45% | [6] -3.55%

CC(C)OP(=O)(OC(C)C)/C(C#N)=C/c1ccco1
inactive: [1] -23.9% | [2] -51% | [3] -23.6% | [4] -32.2% | [5] -20.1% | [6] -31.9%

CC[CH2][Sn]([Br])([CH2]CC(=O)OC)[CH2]CC(=O)OC
inactive: [1] 16.5% | [2] 4.2% | [3] 50.1% | [4] -19.9% | [5] 9.85% | [6] 12.1%

COc1ccc(C=C(C#N)C#N)cc1OC
inactive: [1] -2.8% | [2] -8.15% | [3] -1.95% | [4] -24.2% | [5] -1.3% | [6] -0.25%

O=C(Cc1ccccc1)OCC1CCCO1 (stereo unspecified)
inactive: [1] 18.2% | [2] -6.6% | [3] -3.45% | [4] -25.7% | [5] -17.8% | [6] 10.5%

O=NNc1cncc(Cl)n1
inactive: [1] -11.2% | [2] -3.5% | [3] -5.35% | [4] -17.9% | [5] -0.4% | [6] -6.05%

O=C(O)C(O)(c1ccccc1)c1ccsc1 (stereo unspecified)
inactive: [1] 4.45% | [2] 2.15% | [3] -8.6% | [4] -28.9% | [5] 1.95% | [6] 8.8%

CC12CCC3C4CCC(=O)C=C4CCC3C1CC1CC(=O)OC12 (stereo unspecified)
inactive: [1] -4.15% | [2] 1% | [3] 0.4% | [4] -7.95% | [5] 11.7% | [6] -2.8%

CC1OC(=O)C(C(C)C)NC(=O)C(C(C)C)OC(=O)C(C(C)C)NC(=O)C(C)OC(=O)C(C(C)C)NC(=O)C(C(C)C)OC(=O)C(C(C)C)NC(=O)C(C)OC(=O)C(C(C)C)NC(=O)C(C(C)C)OC(=O)C(C(C)C)NC1=O (stereo unspecified)
inactive: [1] 31.9% | [2] 38.8% | [3] 45.9% | [4] 25.1% | [5] 16.8% | [6] 42.5%

Clc1ccc(N2CCN(c3ccc(Cl)cc3)CC2)cc1
inactive: [1] -20.1% | [2] 1.45% | [3] -6.75% | [4] 1.25% | [5] -6.9% | [6] 6.05%
